Measured values taken from PubChem BioAssay (NCI).
About 83,000 compounds went through this panel and 20% of them were active in at least one assay; those are over-represented in the sample as a whole.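 Treatment: one concentration, 48 hours, 96-well format. Scoring: percent growth, with anything below 10 considered active.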 Active and inactive are the calls of the source.

How the values were obtained:
Assay in all cases: NCI-60 one-dose screen, 48 h (100 = growth as untreated, 0 = no growth, -100 = all killed)
Settings in all cases: 10 µM unless noted
[1] = test system: NCI-H23 lung
[2] = test system: NCI-H226 lung
[3] = test system: NCI-H322M lung
[4] = test system: HOP-62 NSCLC
[5] = test system: NCI-H460 lung
[6] = test system: HOP-92 NSCLC
[7] = test system: NCI-H522 lung
[8] = test system: A549/ATCC NSCLC
[9] = test system: 786-0 renal
[10] = test system: COLO 205 colon

Measured: growth

CCN(CC)CCC(C(=O)O)(c1ccccc1)c1ccccc1
inactive: [1] 95.3% | [2] 106% | [3] 103% | [4] 86.5% | [5] 105% | [6] 101% | [7] 89.7% | [8] 110% | [9] 96.4% | [10] 101%

CN1CCN(C(=O)/C=C/c2ccc([N+](=O)[O-])o2)CC1
inactive: [1] 98.1% | [2] 110% | [3] 111% | [4] 134% | [5] 91% | [6] 85.9% | [8] 53.8% | [9] 110% | [10] 76.2%
active: [7] 4.39%

COc1ccc(-c2nn(-c3ccc(NC(=O)Nc4ccc(Cl)c(C(F)(F)F)c4)cc3)cc2-c2ccncc2)cc1Cl
active: [1] 6.3% | [2] 1.73% | [4] -0.289% | [5] -28.2% | [6] -22% | [7] -2.66% | [9] -33.7% | [10] -74.5%
inactive: [3] 32.7% | [8] 10.3%

COc1ccccc1S(=O)(=O)Nc1ccc2c3c(cc(-c4cnn(C)c4)nc13)C(=O)N2C
inactive: [1] 46.6% | [2] 61.9% | [3] 47.4% | [4] 33.3% | [5] 46.9% | [6] 27.4% | [7] 36% | [8] 38.6% | [9] 43.8% | [10] 15.8%

C#C[C@H](O)/C=C/CCCCCCC#C[C@H](O)CC[C@@H](O)C#CCCCCCC/C=C/[C@@H](O)C#C
inactive: [1] 51% | [2] 116% | [3] 96.3% | [4] 85.3% | [5] 97.4% | [6] 11.9% | [8] 91.1% | [9] 64.6% | [10] 79.8%
active: [7] -72.7%

O=C(Nc1ccc(-n2ccc3c(NC(=O)c4ccccc4)ncnc32)cc1)Nc1ccc(Cl)c(Cl)c1
inactive: [1] 18.7% | [2] 16.7% | [3] 21% | [9] 26.1% | [10] 17.7%
active: [4] 8.39% | [5] -29.6% | [6] -9.63% | [7] -12.2% | [8] -44.5%

Nn1c(CN2CCN(c3cc4c(cc3F)c(=O)c(C(=O)O)cn4C3CC3)CC2)n[nH]c1=S
inactive: [1] 95.2% | [2] 107% | [3] 93.3% | [4] 96.4% | [5] 109% | [6] 116% | [7] 85.8% | [8] 101% | [9] 97.3% | [10] 121%

CC(CCC(=O)O)[C@H]1CCC2C3C(=O)C[C@@H]4CC(=O)CC[C@]4(C)C3CC(=O)[C@@]21C (stereo not given in full)
inactive: [1] 101% | [2] 103% | [3] 111% | [4] 112% | [5] 107% | [6] 96.2% | [7] 117% | [8] 98.7% | [9] 106% | [10] 119%

S=C=NP1(N=C=S)=NP(N=C=S)(N=C=S)=NP(N=C=S)(N=C=S)=NP(N=C=S)(N=C=S)=N1 (stereo not given)
inactive: [1] 97.7% | [2] 94% | [3] 80.9% | [4] 85.4% | [5] 111% | [6] 93.2% | [7] 72.2% | [8] 79.2% | [9] 89.4% | [10] 118%

O=c1c(-c2ccc3c(c2)OCO3)coc2c(CO)c(O)ccc12
inactive: [1] 56.8% | [3] 16.6% | [7] 36.7% | [8] 49.2% | [9] 23.6% | [10] 113%
active: [2] -35.6% | [4] -54.1% | [5] 9.52% | [6] -21.6%

COc1ccc(NC(=O)Nc2ccc(-c3ccc(OC)c(OC)c3)nc2C)cc1
inactive: [1] 67.4% | [2] 58% | [3] 87% | [4] 56.5% | [5] 17.6% | [6] 73.4% | [7] 49.9% | [8] 57% | [9] 11.1% | [10] 91.9%

O=C(C[n+]1cccc(Br)c1)c1ccc2c(c1)CCCC2
inactive: [1] 92% | [2] 93.2% | [3] 101% | [4] 89% | [5] 105% | [6] 70.5% | [7] 80.5% | [8] 95.9% | [9] 88.3% | [10] 91.4%

Nc1c(C(=O)O)[nH]c(=O)[nH]c1=O
inactive: [1] 103% | [2] 93.8% | [3] 102% | [4] 108% | [5] 104% | [6] 104% | [7] 84.3% | [8] 71.9% | [9] 104% | [10] 115%
